# Values without a mark were called inactive.
# Experiments:
# Experiment in all cases: log2 ratio of Biotin-Ahx-Ub-VS probe labelling (fragment/DMSO); higher = less target engagement (more negative = stronger competition), active = hit call of the paper (q ≤ 0.05, log2 ratio ≤ -1)
# Conditions in all cases: compound concentration: 200 uM; treatment time: 3 h
# [1] = target: UniProt O00507
# Method in brief: (§1)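 Triplicate samples of HEK293T lysate, 495 µg each, received fragment at 200 µM or vehicle for 3 h, followed by Biotin-Ahx-Ub-VS (0.5 µM final) for 1 h. After NeutrAvidin enrichment of labelled DUBs and LysC/trypsin digestion, peptides were run by diaPASEF LC-MS/MS. The values are average log2 fragment/vehicle ratios from global-median-normalised Spectronaut label-free quantities, tested by unpaired t-test on proteins having ≥2 unique peptides.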
# [2] = target: UniProt P51784
# Method in brief: as §1
# [3] = target: T1, UniProt Q5T2D3
# T1 sequence (whole entry): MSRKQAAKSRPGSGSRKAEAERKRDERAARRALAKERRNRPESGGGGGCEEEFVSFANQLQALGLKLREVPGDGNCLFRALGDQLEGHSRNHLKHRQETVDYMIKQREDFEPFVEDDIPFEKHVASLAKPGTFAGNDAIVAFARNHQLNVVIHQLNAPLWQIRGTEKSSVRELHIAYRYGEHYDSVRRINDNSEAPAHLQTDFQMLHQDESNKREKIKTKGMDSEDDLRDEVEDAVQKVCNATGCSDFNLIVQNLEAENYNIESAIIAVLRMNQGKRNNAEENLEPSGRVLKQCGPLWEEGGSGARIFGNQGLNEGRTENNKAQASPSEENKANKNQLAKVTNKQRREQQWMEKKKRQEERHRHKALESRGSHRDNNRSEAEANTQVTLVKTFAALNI
# Method in brief: as §1
# [4] = target: T2, UniProt Q8TE49
# T2 sequence (whole entry): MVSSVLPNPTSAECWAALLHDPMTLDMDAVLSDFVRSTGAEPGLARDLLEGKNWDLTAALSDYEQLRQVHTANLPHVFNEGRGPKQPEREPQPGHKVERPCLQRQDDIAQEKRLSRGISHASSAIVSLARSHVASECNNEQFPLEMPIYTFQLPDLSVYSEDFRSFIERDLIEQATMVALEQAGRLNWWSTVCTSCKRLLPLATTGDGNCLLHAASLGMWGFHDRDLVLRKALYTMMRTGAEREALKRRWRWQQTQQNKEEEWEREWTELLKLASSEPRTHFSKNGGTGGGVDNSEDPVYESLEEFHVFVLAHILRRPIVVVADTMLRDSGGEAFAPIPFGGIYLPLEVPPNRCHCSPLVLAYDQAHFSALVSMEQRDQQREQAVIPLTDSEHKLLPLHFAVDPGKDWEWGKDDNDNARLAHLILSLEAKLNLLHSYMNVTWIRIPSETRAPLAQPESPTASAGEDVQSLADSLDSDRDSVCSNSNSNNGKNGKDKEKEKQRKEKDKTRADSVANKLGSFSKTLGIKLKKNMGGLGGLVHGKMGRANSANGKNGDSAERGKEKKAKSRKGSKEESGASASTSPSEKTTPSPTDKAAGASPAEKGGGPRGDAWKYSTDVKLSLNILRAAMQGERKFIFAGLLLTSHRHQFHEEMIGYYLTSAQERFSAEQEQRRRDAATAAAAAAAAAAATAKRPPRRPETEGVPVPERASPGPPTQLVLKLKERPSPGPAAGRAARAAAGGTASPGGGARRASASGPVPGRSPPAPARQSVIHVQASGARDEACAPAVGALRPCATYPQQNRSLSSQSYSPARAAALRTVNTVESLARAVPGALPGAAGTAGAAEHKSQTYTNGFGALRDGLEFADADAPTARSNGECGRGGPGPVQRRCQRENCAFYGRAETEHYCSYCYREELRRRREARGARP
# Method in brief: as §1
# [5] = target: T3, UniProt Q9P2H5
# T3 sequence (whole entry): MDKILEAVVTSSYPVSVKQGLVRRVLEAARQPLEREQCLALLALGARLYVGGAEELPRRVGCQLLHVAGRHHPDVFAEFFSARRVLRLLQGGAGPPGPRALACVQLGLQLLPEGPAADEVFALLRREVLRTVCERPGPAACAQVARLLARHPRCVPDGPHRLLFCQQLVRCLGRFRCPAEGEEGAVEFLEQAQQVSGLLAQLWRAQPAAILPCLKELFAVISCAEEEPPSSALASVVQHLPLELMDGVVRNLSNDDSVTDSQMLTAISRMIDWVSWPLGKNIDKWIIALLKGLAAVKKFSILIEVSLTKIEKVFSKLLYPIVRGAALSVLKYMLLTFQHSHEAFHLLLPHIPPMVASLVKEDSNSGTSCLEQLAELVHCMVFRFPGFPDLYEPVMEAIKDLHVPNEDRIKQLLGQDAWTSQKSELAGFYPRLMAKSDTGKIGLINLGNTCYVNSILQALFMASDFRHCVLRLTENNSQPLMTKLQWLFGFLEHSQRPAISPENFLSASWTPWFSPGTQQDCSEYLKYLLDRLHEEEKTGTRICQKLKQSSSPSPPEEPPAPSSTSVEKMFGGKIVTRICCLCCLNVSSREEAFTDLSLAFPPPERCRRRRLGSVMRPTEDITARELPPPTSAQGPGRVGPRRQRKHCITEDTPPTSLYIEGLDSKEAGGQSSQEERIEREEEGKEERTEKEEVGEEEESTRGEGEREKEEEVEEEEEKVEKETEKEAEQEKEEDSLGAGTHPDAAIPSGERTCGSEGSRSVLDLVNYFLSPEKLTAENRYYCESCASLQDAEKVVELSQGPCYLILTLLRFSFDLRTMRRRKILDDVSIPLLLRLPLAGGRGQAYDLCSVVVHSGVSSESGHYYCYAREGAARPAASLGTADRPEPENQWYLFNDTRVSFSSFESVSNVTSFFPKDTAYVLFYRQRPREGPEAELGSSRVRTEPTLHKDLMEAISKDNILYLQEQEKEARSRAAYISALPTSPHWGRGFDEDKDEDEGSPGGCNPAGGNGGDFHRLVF
# Method in brief: as §1
# [6] = target: T4, UniProt Q9UGI0
# T4 sequence (whole entry): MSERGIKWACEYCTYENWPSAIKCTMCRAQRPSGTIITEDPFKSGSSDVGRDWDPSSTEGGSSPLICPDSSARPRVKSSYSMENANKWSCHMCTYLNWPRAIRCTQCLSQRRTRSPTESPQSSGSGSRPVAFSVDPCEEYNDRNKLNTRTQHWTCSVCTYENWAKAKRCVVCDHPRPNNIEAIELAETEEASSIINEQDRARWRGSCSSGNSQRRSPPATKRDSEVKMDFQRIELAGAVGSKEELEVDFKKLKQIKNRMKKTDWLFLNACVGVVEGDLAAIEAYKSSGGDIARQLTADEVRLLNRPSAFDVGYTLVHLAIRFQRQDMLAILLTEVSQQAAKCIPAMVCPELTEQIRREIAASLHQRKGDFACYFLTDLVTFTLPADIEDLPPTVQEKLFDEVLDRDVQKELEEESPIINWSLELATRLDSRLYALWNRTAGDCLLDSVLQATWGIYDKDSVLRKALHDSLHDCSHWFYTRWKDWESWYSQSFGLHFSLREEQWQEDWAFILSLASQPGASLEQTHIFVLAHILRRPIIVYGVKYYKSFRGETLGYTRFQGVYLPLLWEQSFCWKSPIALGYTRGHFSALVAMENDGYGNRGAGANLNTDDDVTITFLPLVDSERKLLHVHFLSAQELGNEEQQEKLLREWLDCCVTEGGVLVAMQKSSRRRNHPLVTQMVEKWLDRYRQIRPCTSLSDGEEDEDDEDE
# Method in brief: as §1
# [7] = target: T5, YOD1 (UniProt Q5VVQ6)
# T5 sequence (whole entry): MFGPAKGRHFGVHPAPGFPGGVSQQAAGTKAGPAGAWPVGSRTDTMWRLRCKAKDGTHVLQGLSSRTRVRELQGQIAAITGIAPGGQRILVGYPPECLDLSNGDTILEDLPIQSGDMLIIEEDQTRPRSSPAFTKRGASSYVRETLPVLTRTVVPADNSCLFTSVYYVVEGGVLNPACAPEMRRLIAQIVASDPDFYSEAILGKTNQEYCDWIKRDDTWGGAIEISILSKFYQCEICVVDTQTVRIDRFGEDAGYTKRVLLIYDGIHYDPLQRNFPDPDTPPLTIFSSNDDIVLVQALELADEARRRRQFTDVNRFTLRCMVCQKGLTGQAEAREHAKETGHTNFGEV
# Method in brief: as §1
# Chain of UniProt O00507 (O00507 whole entry, the tested form may be a part): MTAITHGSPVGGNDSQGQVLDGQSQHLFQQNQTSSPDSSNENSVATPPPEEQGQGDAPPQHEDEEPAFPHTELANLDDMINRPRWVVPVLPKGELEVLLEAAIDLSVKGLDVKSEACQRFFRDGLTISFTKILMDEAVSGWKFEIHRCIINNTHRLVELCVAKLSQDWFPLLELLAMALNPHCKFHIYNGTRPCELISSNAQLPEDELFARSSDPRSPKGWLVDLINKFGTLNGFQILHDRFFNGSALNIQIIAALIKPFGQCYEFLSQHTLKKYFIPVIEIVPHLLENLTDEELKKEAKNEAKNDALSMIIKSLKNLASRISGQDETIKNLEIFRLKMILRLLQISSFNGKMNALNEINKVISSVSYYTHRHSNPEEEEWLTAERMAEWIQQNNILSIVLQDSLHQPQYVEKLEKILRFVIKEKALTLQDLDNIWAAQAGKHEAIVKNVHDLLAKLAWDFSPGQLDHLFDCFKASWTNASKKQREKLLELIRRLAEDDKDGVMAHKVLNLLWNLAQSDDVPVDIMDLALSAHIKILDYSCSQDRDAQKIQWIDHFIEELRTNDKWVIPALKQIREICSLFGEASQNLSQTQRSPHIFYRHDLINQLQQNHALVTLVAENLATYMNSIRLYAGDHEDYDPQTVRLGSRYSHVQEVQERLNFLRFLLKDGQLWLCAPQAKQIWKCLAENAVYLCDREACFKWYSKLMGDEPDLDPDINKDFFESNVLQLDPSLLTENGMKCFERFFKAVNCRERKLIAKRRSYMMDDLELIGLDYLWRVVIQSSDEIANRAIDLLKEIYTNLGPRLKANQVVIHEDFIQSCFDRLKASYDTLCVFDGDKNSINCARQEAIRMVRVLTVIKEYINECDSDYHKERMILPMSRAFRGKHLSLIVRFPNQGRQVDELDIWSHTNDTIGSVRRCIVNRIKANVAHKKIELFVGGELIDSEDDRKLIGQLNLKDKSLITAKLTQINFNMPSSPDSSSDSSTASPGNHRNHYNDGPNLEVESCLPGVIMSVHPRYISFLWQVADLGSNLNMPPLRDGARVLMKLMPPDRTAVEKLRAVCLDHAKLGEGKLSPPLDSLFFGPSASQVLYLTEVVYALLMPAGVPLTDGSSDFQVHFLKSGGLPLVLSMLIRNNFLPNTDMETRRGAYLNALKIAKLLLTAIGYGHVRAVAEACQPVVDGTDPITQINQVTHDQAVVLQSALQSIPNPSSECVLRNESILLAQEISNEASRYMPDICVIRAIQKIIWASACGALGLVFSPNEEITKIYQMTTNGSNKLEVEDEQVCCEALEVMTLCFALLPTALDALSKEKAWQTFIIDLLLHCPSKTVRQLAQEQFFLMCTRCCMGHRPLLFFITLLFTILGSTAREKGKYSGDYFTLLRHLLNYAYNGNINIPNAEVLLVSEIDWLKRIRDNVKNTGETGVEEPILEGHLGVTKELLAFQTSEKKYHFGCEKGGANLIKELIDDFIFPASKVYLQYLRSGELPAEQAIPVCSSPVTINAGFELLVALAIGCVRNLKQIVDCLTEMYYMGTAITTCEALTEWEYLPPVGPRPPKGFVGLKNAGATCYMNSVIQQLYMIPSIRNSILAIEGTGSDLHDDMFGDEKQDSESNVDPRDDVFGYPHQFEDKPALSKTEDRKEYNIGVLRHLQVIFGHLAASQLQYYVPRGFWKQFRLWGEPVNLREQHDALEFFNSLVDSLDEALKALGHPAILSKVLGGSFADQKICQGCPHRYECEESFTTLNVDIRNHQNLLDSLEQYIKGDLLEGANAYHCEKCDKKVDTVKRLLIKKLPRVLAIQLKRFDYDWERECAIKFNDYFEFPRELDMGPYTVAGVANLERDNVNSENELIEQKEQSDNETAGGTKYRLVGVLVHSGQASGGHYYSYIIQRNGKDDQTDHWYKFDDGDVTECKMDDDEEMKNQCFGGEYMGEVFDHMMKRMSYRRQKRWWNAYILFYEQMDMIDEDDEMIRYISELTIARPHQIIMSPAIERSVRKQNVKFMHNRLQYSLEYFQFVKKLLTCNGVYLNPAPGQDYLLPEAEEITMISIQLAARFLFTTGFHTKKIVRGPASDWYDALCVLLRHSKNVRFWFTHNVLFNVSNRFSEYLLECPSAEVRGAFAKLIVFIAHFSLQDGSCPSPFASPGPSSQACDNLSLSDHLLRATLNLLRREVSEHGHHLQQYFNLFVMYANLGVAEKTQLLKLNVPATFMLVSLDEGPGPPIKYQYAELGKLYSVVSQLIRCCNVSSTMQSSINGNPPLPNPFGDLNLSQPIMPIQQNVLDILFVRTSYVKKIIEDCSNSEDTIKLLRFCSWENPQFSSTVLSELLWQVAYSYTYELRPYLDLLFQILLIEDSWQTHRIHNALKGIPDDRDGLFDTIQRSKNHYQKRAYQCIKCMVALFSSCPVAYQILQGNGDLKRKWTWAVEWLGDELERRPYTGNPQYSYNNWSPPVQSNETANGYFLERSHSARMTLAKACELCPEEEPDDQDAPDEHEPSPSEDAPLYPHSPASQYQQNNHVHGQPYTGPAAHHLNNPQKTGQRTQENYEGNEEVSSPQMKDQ
# Chain of UniProt P51784 (P51784 whole entry): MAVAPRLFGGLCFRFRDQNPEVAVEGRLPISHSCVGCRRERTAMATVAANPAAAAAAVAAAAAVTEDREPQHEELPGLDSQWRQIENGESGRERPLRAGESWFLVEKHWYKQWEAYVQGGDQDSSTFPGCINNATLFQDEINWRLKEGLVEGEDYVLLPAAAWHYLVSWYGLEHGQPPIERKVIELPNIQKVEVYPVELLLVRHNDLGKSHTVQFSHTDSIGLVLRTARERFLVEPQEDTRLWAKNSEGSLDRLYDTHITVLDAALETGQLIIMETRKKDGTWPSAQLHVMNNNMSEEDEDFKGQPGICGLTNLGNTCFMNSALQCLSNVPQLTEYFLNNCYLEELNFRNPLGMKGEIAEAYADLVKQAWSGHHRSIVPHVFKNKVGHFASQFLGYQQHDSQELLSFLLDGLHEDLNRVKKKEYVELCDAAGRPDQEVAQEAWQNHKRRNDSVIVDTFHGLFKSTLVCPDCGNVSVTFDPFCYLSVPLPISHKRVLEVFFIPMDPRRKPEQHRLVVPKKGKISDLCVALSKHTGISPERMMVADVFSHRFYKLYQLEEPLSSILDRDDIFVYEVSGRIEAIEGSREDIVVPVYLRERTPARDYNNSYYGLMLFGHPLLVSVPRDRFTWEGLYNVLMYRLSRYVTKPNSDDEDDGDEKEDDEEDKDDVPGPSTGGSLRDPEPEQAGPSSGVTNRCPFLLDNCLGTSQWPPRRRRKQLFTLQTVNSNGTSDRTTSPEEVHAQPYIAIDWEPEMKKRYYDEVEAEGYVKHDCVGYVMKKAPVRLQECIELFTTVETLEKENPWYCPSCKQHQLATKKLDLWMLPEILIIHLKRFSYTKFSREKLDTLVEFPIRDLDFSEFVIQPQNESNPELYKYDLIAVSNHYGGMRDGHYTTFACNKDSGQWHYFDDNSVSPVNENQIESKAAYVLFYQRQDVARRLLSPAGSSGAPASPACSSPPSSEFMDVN
Compound,log2 ratio of Biotin-Ahx-Ub-VS probe labelling [1],log2 ratio of Biotin-Ahx-Ub-VS probe labelling [2],log2 ratio of Biotin-Ahx-Ub-VS probe labelling [3],log2 ratio of Biotin-Ahx-Ub-VS probe labelling [4],log2 ratio of Biotin-Ahx-Ub-VS probe labelling [5],log2 ratio of Biotin-Ahx-Ub-VS probe labelling [6],log2 ratio of Biotin-Ahx-Ub-VS probe labelling [7]
Cc1cccc(NC(=O)CCl)c1C,-0.281,-0.431,-0.156,-0.703,-0.325,-0.414,-0.291
Cc1cccc(NC(=O)[C@@H]2CCCN2C(=O)CCl)n1,-0.299,-0.00908,-0.366,-0.721,-0.312,-0.3,-0.432
O=C(CCl)NC1CCCCNC1=O (centres undefined),-0.323,-0.117,-0.329,-0.574,-0.277,-0.309,-0.218
Cc1nc(CC2CCN(C(=O)CCl)CC2)no1,-0.771,-0.658,-0.786,-1.04 (active),-0.59,-0.834,-0.679
CS(=O)(=O)c1ccc(NC(=O)CCl)cc1,-0.0176,-0.0206,-0.139,-0.443,-0.192,-0.87,0.0991
O=C(CCl)NC1CCC2(CC1)OCCO2,-0.379,-0.104,-0.473,-0.565,-0.399,-0.544,-0.297
Cl.O=C(CCl)NCCN1CCc2ccccc21,-0.631,-0.722,-0.805,-0.934,-0.844,-0.971,-0.814
Cc1noc(N2CCN(C(=O)CCl)CC2)n1.Cl,0.416,0.139,-0.466,-0.674,-0.642,-0.369,0.313
C/C(=C\CNC(=O)CCl)c1cnn(C)c1.Cl,-0.224,-0.391,-0.0109,-0.499,-0.465,-0.0207,-0.155
COc1cc(Cl)c(C)cc1NC(=O)CCl,-0.429,-0.107,-0.258,-0.622,-0.319,-1.23 (active),-0.11
CC(=O)C1CCCCN1C(=O)CCl (centres undefined),0.17,0.028,-0.0455,-0.492,-0.14,0.121,-0.0382
COc1ccc(Cl)cc1NC(=O)CCl,-0.985,-0.276,-0.485,-0.837,-0.335,-0.741,-0.669
Cc1c(C#N)c(NC(=O)CCl)n(Cc2ccco2)c1C,-0.255,-0.349,-0.169,-2.48 (active),-0.304,-0.313,-0.0342
Cc1ccc(N2CCC(NC(=O)CCl)C2=O)cc1 (centres undefined),0.561,0.0347,-0.0872,-0.518,-0.134,0.0412,0.132
Cn1cc(CN(Cc2ccc(Cl)cc2)C(=O)CCl)cn1,-0.606,-0.11,0.147,-0.82,-0.065,-0.327,-0.0228
O=C(CCl)NC1CCS(=O)(=O)c2ccccc21 (centres undefined),-0.00358,-0.174,-0.342,-1.2 (active),-0.644,-0.564,0.0479
Cc1ccccc1CN(C)C(=O)CCl,-1.06 (active),-0.62,-0.704,-1.06 (active),-0.712,-1.3 (active),-0.638
O=C(CCl)N1CCCCCC1c1ncon1 (centres undefined),-0.0474,-0.00586,-0.23,-0.401,-0.21,-0.661,0.022
Cl.O=C(CCl)NCc1cc2c(nc1O)CCCC2,-0.0624,0.0791,-0.333,-0.515,-0.244,-0.421,-0.158
CCCn1nccc1NC(=O)CCl,-0.381,-0.0768,-0.0284,-1.02 (active),-0.452,-0.251,-0.159
O=C(CCl)N1CCN(C(=O)Nc2ccccc2)CC1,0.452,0.16,-0.132,-0.337,-0.158,0.0377,0.444
O=C(CCl)N(C1CCCC1)C1CCS(=O)(=O)C1 (centres undefined),0.335,-0.112,-0.128,-0.372,-0.386,-0.121,0.15
Cc1ccc(CNC(=O)CCl)nc1C.Cl,-0.661,0.353,-0.0639,-0.343,0.102,-0.161,-0.259
Cc1conc1C1CN(C(=O)CCl)C1,-0.553,-0.677,-0.923,-1.71 (active),-0.584,-0.885,-1.1 (active)
O=C(CCl)N1CCc2sccc2C1,-0.0149,-0.207,-0.075,-1.18 (active),-0.371,-1.9 (active),-0.00804
Cc1ccccc1OCC(=O)N1CCN(C(=O)CCl)CC1,0.258,-0.215,-0.106,-0.335,-0.172,-0.104,-0.00243
Cl.Cn1ncc2c1CCCC2NC(=O)CCl (centres undefined),-0.0339,-0.154,-0.121,-3.69 (active),-0.276,0.0166,-0.109
